Bioassay records as filed in PubChem.
Shown are actives, neighbours in structure and some others; about 6.8% of the full set was active somewhere.
C diff growth = C. difficile growth inhibitors, primary screen, HTS; Clostridium difficile clinical isolate growth, OD600, 24 h; stronger effect = lower value; growth activity, negative = inhibition, % at 16 µg/mL (by protocol); 0.25% of 86,000 active;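 active = mean growth activity at or below -80% and every replicate also at or below -80%; inconclusive = mean at or below -80% but some replicate above -80%; inactive = mean growth activity above -80%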;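 note: 0% = DMSO wells and -100% = levofloxacin 16 µg/mL wells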
T cruzi growth-1 = T. cruzi intracellular proliferation inhibitors, primary screen, cell-based, beta-gal Tulahuen parasites, NIH3T3 host, luminescence. T. cruzi beta-gal in NIH3T3, GalScreen luminescence, 90 h. inhibition, % at 8.34 µM. 5.9% of 77,000 active. AID 624255, 2012;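 active = mean inhibition above about 93%, with at least 55% of replicates each passing it, limit read from the data, passing the limit was not always enough; inconclusive = only one of those two conditions holds; inactive = neither condition holds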
Pf Dd2 inh = P. falciparum Dd2 growth inhibitors, primary screen, SYBR Green fluorescence, single dose replicates. activity change, % at 10 µM. 72 h; stronger effect = lower value. 2.3% of 94,000 active; in the data active = activity change below about -80%; inconclusive = no clear call, values can overlap the other calls
T cruzi growth-2 = T. cruzi intracellular proliferation inhibitors, confirmation, cell-based, NIH3T3 host, beta-gal parasite, luminescence, cherry-pick | AID 651739, 2012 | shares compounds with T cruzi growth-1 | 72% of 5,600 active | T. cruzi beta-gal in NIH3T3, GalScreen luminescence, 90 h | inhibition, % at 8.35 µM;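 active = mean replicate inhibition above about 95% and at least 55% of replicates individually reaching it, limit read from the data; inconclusive = only one of the two criteria is met; inactive = neither criterion is met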
T cruzi growth-3 = inhibitors of intracellular T. cruzi replication, confirmation, NIH3T3 host cells, beta-gal parasites, cherry-pick, set 2 | shares compounds with T cruzi growth-1 | T. cruzi beta-gal in NIH3T3, GalScreen luminescence, 90 h | inhibition, % at 2.09 µM | 21% of 5,600 active;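 active = mean inhibition above about 95%, with at least 55% of replicates also reaching it, limit read from the data; inconclusive = meets just one of the two conditions; inactive = meets neither condition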;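 note: plate controls were neutral control median for no effect and positive control median for full effect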
NIH3T3 tox = cytotoxicity in mouse NIH/3T3 fibroblasts, confirmation, cytotoxicity control for T. cruzi proliferation inhibitor project, cell-based, cherry-pick, single point; cytotoxicity (signal decrease), % at 8.35 µM; NIH/3T3 viability, CellTiter-Glo ATP luminescence, 90 h; 14% of 5,600 active; AID 651742, 2012; shares compounds with T cruzi growth-1;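 active = mean signal decrease across replicates above about 35% based on untreated-well scatter, with enough replicates individually passing, limit read from the data; inconclusive = no rule stated though some were filed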;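 note: 0% = median of neutral control wells and 100% = median of positive control wells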
3T3 cytotox 2 = NIH/3T3 fibroblast cytotoxicity, confirmation, cytotoxicity control, cell-based, cherry-pick, single point, set 2. shares compounds with T cruzi growth-1. NIH/3T3 viability, CellTiter-Glo ATP luminescence, 90 h. inhibition, % at 24.9 µM. 56% of 5,600 active;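 active = mean loss of cell viability signal at or above a set limit, and enough replicates individually reaching it; inconclusive = meets only the mean limit or only the replicate share; inactive = meets neither condition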;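 note: 0% = median of neutral control wells and 100% = median of positive control wells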
Active calls of the source: *; ? = inconclusive; / = not tested or not shown.

SMILES	C diff growth	T cruzi growth-1	Pf Dd2 inh	T cruzi growth-2	T cruzi growth-3	NIH3T3 tox	3T3 cytotox 2
OC[C@@H]1Nc2ccc(C#Cc3ccccc3)cc2[C@@H]2[C@H]1CCN2Cc1nccs1	40	/	-77	/	/	/	/
C[C@@H]1CN([C@@H](C)CO)S(=O)(=O)c2ccc(C#Cc3ccccn3)cc2O[C@@H]1CN(C)C	-1	/	22	/	/	/	/
C[C@H]1CCCCO[C@H](CN(C)C(=O)Nc2ccc(F)cc2)[C@@H](C)CN([C@@H](C)CO)C(=O)c2cc(NC(=O)c3ccccc3)ccc2O1	-3	99*	-61	89	54	8	?
C[C@@H]1CCCCO[C@H](CN(C)C(=O)Nc2ccccc2)[C@H](C)CN([C@H](C)CO)C(=O)c2cc(NS(C)(=O)=O)ccc2O1	0	31	-57	/	/	/	/
COc1ccc(CN(C)C[C@H]2OCCCC[C@H](C)Oc3ccc(NS(=O)(=O)c4ccccc4)cc3C(=O)N([C@H](C)CO)C[C@H]2C)cc1	-2	102*	-36	108*	43	9	?
COc1ccc(NC(=O)Nc2ccc3c(c2)C(=O)N([C@@H](C)CO)C[C@H](C)[C@@H](CN(C)Cc2ccccc2)OCCCC[C@H](C)O3)cc1	-6	103*	-45	104*	81	-7	102*
C[C@H]1CCCCO[C@@H](CN(C)Cc2ccc(C(F)(F)F)cc2)[C@@H](C)CN([C@@H](C)CO)C(=O)c2cc(NC(=O)c3ccccc3)ccc2O1	13	63	-59	/	/	/	/
C[C@@H]1CN([C@@H](C)CO)S(=O)(=O)c2ccc(C#CC3CC3)cc2O[C@H]1CN(C)C(=O)c1ccccc1	2	?	-67	?	53	29	48*
C[C@@H]1CN([C@@H](C)CO)C(=O)c2cc(NS(=O)(=O)c3ccccc3)ccc2O[C@@H]1CN(C)Cc1ccc(C(F)(F)F)cc1	3	73	19	/	/	/	/
COc1ccc(S(=O)(=O)Nc2ccc3c(c2)C(=O)N([C@H](C)CO)C[C@H](C)[C@H](CN(C)S(=O)(=O)c2ccc(Cl)cc2)OCCCC[C@H](C)O3)cc1	-4	?	-56	103*	107*	-12	24
N#Cc1cccc(-c2ccc(C3[C@@H]4CN(S(=O)(=O)Cc5ccccc5)C[C@H]3N4)cc2)c1 (stereo partly specified)	30	/	-27	/	/	/	/
COc1ccc(CN(C)C[C@@H]2OCCCC[C@@H](C)Oc3ccc(NC(=O)Nc4c(C)noc4C)cc3C(=O)N([C@H](C)CO)C[C@H]2C)cc1	0	11	-20	/	/	/	/
COc1ccccc1C#Cc1ccc([C@@H]2[C@@H](C#N)N(C(=O)C3CC3)[C@H]2CO)cc1	-14	99*	-33	108*	86	-9	34*
Cc1ccc(-c2ccc3c(c2)O[C@@H](CN(C)C(=O)C2CCCCC2)[C@H](C)CN([C@H](C)CO)S3(=O)=O)cc1	/	112*	-79	101*	87	21	107*
COc1cccc(NC(=O)N(C)C[C@H]2Oc3cc(C#Cc4ccc(F)cc4)ccc3S(=O)(=O)N([C@H](C)CO)C[C@@H]2C)c1	1	94*	-67	102*	81	-10	5
C[C@H](CO)N1C[C@H](C)[C@H](CN(C)C(=O)Nc2ccc3c(c2)OCO3)OCCCC[C@H](C)Oc2ccc(NC(=O)Nc3ccccc3)cc2C1=O	-6	114*	9	112*	55	-15	-20
C[C@@H]1CCCCO[C@@H](CN(C)C(=O)Nc2ccc3c(c2)OCO3)[C@@H](C)CN([C@H](C)CO)C(=O)c2cc(NC(=O)Nc3ccc(F)cc3)ccc2O1	1	37	8	/	/	/	/
COc1cccc(C#Cc2ccc([C@@H]3[C@H](CO)N4C(=O)CN(C(C)=O)C[C@@H]34)cc2)c1	-9	/	24	/	/	/	/
C[C@@H]1CCCCO[C@@H](CN(C)C(=O)NC2CCCCC2)[C@@H](C)CN([C@@H](C)CO)C(=O)c2cc(NS(=O)(=O)c3ccc(Cl)cc3)ccc2O1	3	99*	-26	103*	11	3	-17
CNC[C@@H]1Oc2cc(C#Cc3ccc(OC)cc3)ccc2S(=O)(=O)N([C@H](C)CO)C[C@H]1C	0	103*	-56	107*	81	15	105*
Cc1noc(C)c1S(=O)(=O)Nc1ccc2c(c1)C(=O)N([C@H](C)CO)C[C@H](C)[C@@H](CN(C)Cc1ccc(C(=O)Nc3ccccc3N)cc1)OCCCC[C@@H](C)O2	0	/	?	/	/	/	/
COC(=O)C[C@@H]1CC[C@H]2[C@@H](COc3ccc(NS(=O)(=O)c4ccc(F)cc4)cc3C(=O)N2C)O1	-6	25	-7	/	/	/	/
CCC(=O)N1CC[C@@H]2[C@H]1c1cc(-c3cccc(OC)c3)ccc1N(C)[C@@H]2CO	-8	105*	2	104*	108*	27	15
O=C(C1CCC1)N1CCCCN2[C@H](CO)[C@@H](c3ccc(-c4ccncc4)cc3)[C@H]2C1	4	98*	26	100*	16	-7	5
C[C@@H]1CN([C@H](C)CO)S(=O)(=O)c2ccc(C3=CCCC3)cc2O[C@@H]1CN(C)S(=O)(=O)c1ccc(F)cc1	-1	122*	-23	110*	40	20	32*
SMILES	C diff growth	T cruzi growth-1	Pf Dd2 inh	T cruzi growth-2	T cruzi growth-3	NIH3T3 tox	3T3 cytotox 2
CCCNC(=O)N(C)C[C@H]1Oc2cc(C#C[C@H](C)O)ccc2S(=O)(=O)N([C@H](C)CO)C[C@@H]1C	-2	-20	18	/	/	/	/
COc1ccccc1S(=O)(=O)N(C)C[C@@H]1Oc2ncc(-c3ccc(C)cc3)cc2C(=O)N([C@@H](C)CO)C[C@@H]1C	1	66	-45	/	/	/	/
C[C@H](CO)N1C[C@H](C)[C@H](CN(C)Cc2ccc(Cl)c(Cl)c2)Oc2ccc(NC(=O)C3CCCCC3)cc2C1=O	22	98	8	/	/	/	/
CO[C@@H]1CN(C)C(=O)c2cc(NC(=O)Nc3ccccc3)ccc2OC[C@H](C)N(CC2CC2)C[C@H]1C	/	-56	12	/	/	/	/
COc1ccc(-c2ccccc2[C@@H]2[C@@H](CO)N(C(=O)NC3CCCC3)[C@H]2C#N)cc1	2	/	-20	/	/	/	/
O=C(C[C@@H]1CC[C@@H]2[C@H](COC[C@@H](O)CN2Cc2cc(F)ccc2F)O1)N[C@@H]1CCN(Cc2ccccc2)C1	-2	95	-11	/	/	/	/
C[C@@H]1CN([C@H](C)CO)C(=O)c2cc(NC(=O)CCCN(C)C)ccc2O[C@@H](C)CCCCO[C@@H]1CN(C)S(=O)(=O)c1ccccc1	-5	-1	13	/	/	/	/
